From PubChem BioAssay (NCI)
Values joined by “and” are separate entries in the source; they are usually repeats but may differ in a detail not shown here. Equal values may be shown once. About 79,000 compounds went through this panel and 15% of them were active in at least one assay; those are over-represented in the sample as a whole. Where a structure was tested more than once in an assay, its records may differ in their call. Active and inactive are the calls of the source. No stated cut-off is given here; in the data, active means growth inhibition above about 70%; inactive means the rest.

Tests used:
[1] = NCI Yeast Anticancer Drug Screen. Data for the mec2-1 strain (AID 157); details: S. cerevisiae mec2-1 strain, stronger effect = higher value
Outline: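 Yeast mec2-1 mutant treated with compound. Readout: growth inhibition vs vehicle controls.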

[2] = NCI Yeast Anticancer Drug Screen. Data for the rad14 strain (AID 159);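 further: 0% = growth of vehicle-treated control cultures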; details: S. cerevisiae rad14 strain growth inhibition, stronger effect = higher value
Outline: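 Here, inhibition of yeast growth was measured after compound exposure, using a strain with a genetic defect in DNA damage repair and vehicle-treated cultures as the reference.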

[3] = NCI Yeast Anticancer Drug Screen. Data for the sgs1 mgt1 strain (AID 161);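 further: 0% = growth of cultures given vehicle only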; details: S. cerevisiae sgs1 mgt1 strain, stronger effect = higher value
Outline: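 Read-out: growth inhibition vs vehicle controls. Cells: mutant yeast strain deficient in DNA damage repair.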

[4] = NCI Yeast Anticancer Drug Screen. Data for the CLN2oe strain (AID 163);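 further: 0% = growth of vehicle-only control cultures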; details: S. cerevisiae CLN2oe strain, stronger effect = higher value
Outline: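 Read-out: yeast growth inhibition, expressed relative to vehicle-only controls. The strain bears an engineered cell-cycle alteration.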

[5] = NCI Yeast Anticancer Drug Screen. Data for the cln2 rad14 strain (AID 165);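 further: 0% = growth equal to vehicle treated cultures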; details: S. cerevisiae cln2 rad14 strain, stronger effect = higher value
Outline: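 cln2 rad14 yeast strain; compound exposure; growth inhibition read vs vehicle controls.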

[6] = NCI Yeast Anticancer Drug Screen. Data for the bub3 strain (AID 167); details: S. cerevisiae bub3 mutant strain, stronger effect = higher value
Outline: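 Whole-cell yeast assay. The mutant strain was incubated with compounds, and growth inhibition was determined by comparison with vehicle-treated cells.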

[7] = NCI Yeast Anticancer Drug Screen. Data for the wt2 strain (AID 169);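 further: 0% = growth of vehicle-treated yeast cultures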; details: S. cerevisiae wt2 strain growth inhibition, stronger effect = higher value
Outline: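 Read-out: growth inhibition versus vehicle-treated control cultures after compound exposure of the yeast strain.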

[8] = NCI Yeast Anticancer Drug Screen. Data for the mlh1 strain (AID 171);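 further: 0% = growth of vehicle-treated control cultures of the same strain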; details: S. cerevisiae mlh1 strain growth inhibition, stronger effect = higher value
Outline: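 Read-out: growth inhibition versus vehicle controls. Strain: engineered yeast with a defined DNA repair or cell cycle defect, compound-treated.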

[9] = NCI Yeast Anticancer Drug Screen. Data for the sgs1 strain (AID 173);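 further: 0% = growth of vehicle-only control cultures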; details: S. cerevisiae sgs1 mutant, stronger effect = higher value
Outline: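 Read-out: yeast growth inhibition relative to vehicle controls, following compound exposure of a strain with a defined DNA repair/cell cycle alteration.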

[10] = NCI Yeast Anticancer Drug Screen. Data for the mlh1 rad18 strain (AID 175); details: S. cerevisiae mlh1 rad18 strain growth inhibition, stronger effect = higher value
Outline: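 Yeast w/ defined DNA-repair lesions; compound exposure; growth vs vehicle controls → % inhibition.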

[11] = NCI Yeast Anticancer Drug Screen. Data for the rad18 strain (AID 177); details: S. cerevisiae rad18 mutant growth inhibition, stronger effect = higher value
Outline: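 Readout: growth inhibition vs vehicle controls. Cells: genetically altered yeast strain, DNA repair defect.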

[12] = NCI Yeast Anticancer Drug Screen. Data for the rad52 strain (AID 147);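 further: 0% = growth of vehicle-treated control cultures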; details: S. cerevisiae rad52 mutant growth inhibition, stronger effect = higher value
Outline: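 Read-out: growth inhibition versus vehicle-treated controls. Cells were a DNA repair-deficient yeast strain treated with compounds.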

[13] = NCI Yeast Anticancer Drug Screen. Data for the wt1 strain (AID 149);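 further: 0% = growth of vehicle-treated wt1 cultures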; details: S. cerevisiae wt1 strain (SPY 50644) growth inhibition, stronger effect = higher value
Outline: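 Measured: growth of wt1 yeast under compound versus vehicle treatment, reported as inhibition.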

[14] = NCI Yeast Anticancer Drug Screen. Data for the rad50EPP+ strain (AID 151);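 further: 0% = growth of vehicle-treated control cultures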; details: S. cerevisiae rad50 mutant strain, stronger effect = higher value
Outline: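 Growth inhibition read against vehicle controls in rad50EPP+ yeast, a strain altered in DNA damage repair, after compound exposure.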

[15] = NCI Yeast Anticancer Drug Screen. Data for the mgt1 strain (AID 153); details: S. cerevisiae mgt1 mutant growth inhibition, stronger effect = higher value
Outline: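 mgt1 yeast grown with test compound; read-out is growth inhibition versus vehicle-treated cultures.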

[16] = NCI Yeast Anticancer Drug Screen. Data for the rad50 strain (AID 155);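 further: 0% = growth of vehicle-only cultures of the same strain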; details: S. cerevisiae rad50 strain growth inhibition, stronger effect = higher value
Outline: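 Growth of the mutant yeast was measured after compound exposure and referenced to vehicle-treated cultures.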

[17] = at 5.0 µM (retest, dose inferred, filed as 0.5)
[18] = at 50.0 µM (retest, dose inferred, filed as 5.0)

Measured: growth inhibition

O=c1ssc(=Nc2ccccc2)n1-c1ccccc1
75% (active) and 8% (inactive): [10]; [17]
99.5% (active) and 66.2% (inactive): [5]; at 50.0 µM
inactive: [1]; [17] -2% and 5% | [1]; at 11.0 µM -3% | [1]; at 33.0 µM 5% | [1]; at 100.0 µM 33% | [2]; at 1.2 µM 5% | [2]; at 3.7 µM 4% | [2]; at 11.0 µM 1% | [2]; at 33.0 µM 11% | [2]; at 100.0 µM 30% | [3]; [17] 49% and 27% | [4]; at 1.2 µM 2% | [4]; at 3.7 µM -4% | [4]; at 11.0 µM -4% | [4]; at 33.0 µM 7% | [4]; at 100.0 µM 30% | [5]; [17] -11% and -1% | [6]; at 1.2 µM -5% | [6]; at 3.7 µM -9% | [6]; [17] 12% and 1% | [6]; at 11.0 µM -7% | [6]; at 33.0 µM 6% | [6]; at 100.0 µM 37% | [7]; at 1.2 µM -9% | [7]; at 3.7 µM -15% | [7]; at 11.0 µM -9% | [7]; at 33.0 µM -9% | [7]; at 100.0 µM 15% | [8]; at 1.2 µM 7% | [8]; at 3.7 µM 4% | [8]; at 11.0 µM 2% | [8]; at 33.0 µM 17% | [8]; at 100.0 µM 48% | [9]; at 1.2 µM -15% | [9]; at 3.7 µM 7% | [9]; at 11.0 µM -6% | [9]; at 33.0 µM 34% | [11]; at 1.2 µM 4% | [11]; at 3.7 µM 3% | [11]; at 11.0 µM -1% | [11]; at 33.0 µM 13% | [11]; at 100.0 µM 47%
86% (active) and 64% (inactive): [5]; [18]
active: [1]; [18] 97% and 98% | [1]; at 50.0 µM 99.8% and 99.5% | [3]; [18] 99% and 100% | [3]; at 50.0 µM 98.2% and 99.3% | [6]; [18] 99% and 100% | [6]; at 50.0 µM 99.5% and 99.7% | [9]; at 100.0 µM 79% | [10]; [18] 99% and 82% | [10]; at 50.0 µM 95.4% and 98.7%

Nc1ncc(-c2ccc(Br)cc2)s1
active: [12]; at 33.0 µM 92% | [12]; at 100.0 µM 98% | [13]; at 33.0 µM 92% | [13]; at 100.0 µM 98% | [14]; at 33.0 µM 93% | [14]; at 100.0 µM 97% | [15]; at 33.0 µM 95% | [15]; at 100.0 µM 98% | [16]; at 33.0 µM 91% | [16]; at 50.0 µM 89.5% | [16]; at 100.0 µM 97% | [1]; at 33.0 µM 92% | [1]; at 50.0 µM 93% | [1]; at 100.0 µM 98% | [2]; at 33.0 µM 93% | [2]; at 100.0 µM 97% | [3]; [18] 99% | [3]; at 50.0 µM 92.7% | [4]; at 33.0 µM 90% | [4]; at 100.0 µM 97% | [5]; [18] 99% | [5]; at 50.0 µM 90.3% | [6]; at 33.0 µM 82% | [6]; [18] 99% | [6]; at 50.0 µM 89.8% | [6]; at 100.0 µM 97% | [7]; at 33.0 µM 93% | [7]; at 100.0 µM 98% | [8]; at 33.0 µM 94% | [8]; at 100.0 µM 97% | [9]; at 33.0 µM 92% | [9]; at 100.0 µM 97% | [10]; at 50.0 µM 89.9% | [11]; at 33.0 µM 91% | [11]; at 100.0 µM 97%
inactive: [12]; at 1.2 µM 20% | [12]; at 3.7 µM 35% | [12]; at 11.0 µM 36% | [13]; at 1.2 µM 9% | [13]; at 3.7 µM 17% | [13]; at 11.0 µM 22% | [14]; at 1.2 µM 19% | [14]; at 3.7 µM 29% | [14]; at 11.0 µM 47% | [15]; at 1.2 µM 1% | [15]; at 3.7 µM -1% | [15]; at 11.0 µM 2% | [16]; at 1.2 µM 7% | [16]; at 3.7 µM 7% | [16]; [17] 51% | [16]; at 11.0 µM 13% | [16]; [18] 51% | [1]; at 1.2 µM -22% | [1]; at 3.7 µM -1% | [1]; [17] 53% | [1]; at 11.0 µM -15% | [1]; [18] 55% | [2]; at 1.2 µM -25% | [2]; at 3.7 µM -8% | [2]; at 11.0 µM -1% | [3]; [17] 18% | [4]; at 1.2 µM 21% | [4]; at 3.7 µM 3% | [4]; at 11.0 µM -7% | [5]; [17] 56% | [6]; at 1.2 µM -8% | [6]; at 3.7 µM -8% | [6]; [17] -18% | [6]; at 11.0 µM -11% | [7]; at 1.2 µM 8% | [7]; at 3.7 µM 8% | [7]; at 11.0 µM 8% | [8]; at 1.2 µM -9% | [8]; at 3.7 µM -14% | [8]; at 11.0 µM -1% | [9]; at 1.2 µM 19% | [9]; at 3.7 µM 26% | [9]; at 11.0 µM 34% | [10]; [17] 39% | [10]; [18] 55% | [11]; at 1.2 µM -29% | [11]; at 3.7 µM -30% | [11]; at 11.0 µM -16%

O=C(Oc1ccc2c(c1)CN(Cc1ccccc1)CO2)c1ccccc1
active: [16]; at 50.0 µM 79.2% | [2]; at 100.0 µM 87% | [3]; at 50.0 µM 77.2% | [6]; at 50.0 µM 72.7% | [9]; at 100.0 µM 70% | [10]; at 50.0 µM 83% | [11]; at 100.0 µM 72%
inactive: [12]; at 1.2 µM -3% | [12]; at 3.7 µM 4% | [12]; at 11.0 µM 8% | [12]; at 33.0 µM 18% | [12]; at 100.0 µM 38% | [13]; at 1.2 µM 2% | [13]; at 3.7 µM 4% | [13]; at 11.0 µM 8% | [13]; at 33.0 µM 13% | [13]; at 100.0 µM 10% | [14]; at 1.2 µM -4% | [14]; at 3.7 µM -3% | [14]; at 11.0 µM 4% | [14]; at 33.0 µM 6% | [14]; at 100.0 µM 22% | [15]; at 1.2 µM -1% | [15]; at 3.7 µM 0% | [15]; at 11.0 µM 2% | [15]; at 33.0 µM 10% | [15]; at 100.0 µM 39% | [16]; at 1.2 µM 2% | [16]; at 3.7 µM 2% | [16]; [17] -1% | [16]; at 11.0 µM 17% | [16]; at 33.0 µM 4% | [16]; [18] 46% | [16]; at 100.0 µM 32% | [1]; at 1.2 µM -2% | [1]; at 3.7 µM 0% | [1]; [17] -15% | [1]; at 11.0 µM 3% | [1]; at 33.0 µM 8% | [1]; [18] 3% | [1]; at 50.0 µM 25.1% | [1]; at 100.0 µM 26% | [2]; at 1.2 µM 4% | [2]; at 3.7 µM 11% | [2]; at 11.0 µM 24% | [2]; at 33.0 µM 40% | [3]; [17] 19% | [3]; [18] 40% | [4]; at 1.2 µM -5% | [4]; at 3.7 µM -5% | [4]; at 11.0 µM -1% | [4]; at 33.0 µM 16% | [4]; at 100.0 µM 42% | [5]; [17] -16% | [5]; [18] 39% | [5]; at 50.0 µM 21.9% | [6]; at 1.2 µM -4% | [6]; at 3.7 µM -2% | [6]; [17] -6% | [6]; at 11.0 µM -29% | [6]; at 33.0 µM 31% | [6]; [18] 46% | [6]; at 100.0 µM 35% | [7]; at 1.2 µM -1% | [7]; at 3.7 µM 3% | [7]; at 11.0 µM 7% | [7]; at 33.0 µM 23% | [7]; at 100.0 µM 40% | [8]; at 1.2 µM 6% | [8]; at 3.7 µM 3% | [8]; at 11.0 µM 7% | [8]; at 33.0 µM 4% | [8]; at 100.0 µM 37% | [9]; at 1.2 µM 4% | [9]; at 3.7 µM 9% | [9]; at 11.0 µM 17% | [9]; at 33.0 µM 42% | [10]; [17] -9% | [10]; [18] 49% | [11]; at 1.2 µM 17% | [11]; at 3.7 µM 15% | [11]; at 11.0 µM 19% | [11]; at 33.0 µM 28%
